In the library only some 4% were active in any assay of this set; here they are far more common.
TWEAK-Fn14 inh: TWEAK-Fn14 signaling inhibition; inhibition, % at 10 µM; TWEAK-stimulated Fn14 reporter cells, luciferase luminescence, 8 h; 360,000 tested, 2% active; in the data active = inhibition above about 50%
EBV LMP1 NFkB: inhibitors of Epstein-Barr LMP1-induced NF-kappaB reporter | LMP1-induced NF-kappaB luciferase reporter cells, luminescence | inhibition, % at 12.5 µM | 350,000 tested, 0.69% active; in the data active = inhibition above about 41%;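 note: 0% = neutral control wells and 100% = reference inhibitor control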
HIF-2a block: blocks HIF-2a reporter activity; 786-0 RCC cells HIF-2a reporter, luciferase luminescence, overnight; inhibition, % at 18.8 µM; 360,000 tested, 0.72% active; AID 624352;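 active = inhibition of the luminescence signal of 40% or more relative to plate controls, in a single-dose primary screen at 18.75 µM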
Peg3 prom inh: inhibitors of Peg3 promoter; HeLa PEG-Prom luciferase reporter, luminescence, overnight; inhibition, % at 20 µM; 360,000 tested, 1.7% active;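 active = inhibition of at least 50% at 20 µM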
MITF TRPM1 inh: inhibitors of MITF-driven TRPM1 promoter in melanoma cells; inhibition, % at 12.5 µM; SK-MEL-5 TRPM1 promoter luciferase, 24 h; 330,000 tested, 0.83% active;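 active = mean inhibition across replicates of 60% or more, whatever share of single replicates reaches that level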
TROY NFkB inh: inhibitors of TROY-dependent NF-kB signaling; Q293 LMP1-TROYcd NF-kB luciferase reporter, 4 h; inhibition, % at 10 µM; 360,000 tested, 0.98% active; AID 1347056;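 active = compounds whose plate-normalised and pattern-corrected inhibition of the luciferase reporter signal at the single screening dose is 50% or more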
* marks the source's active call; other numbers are inactive results; · = no result given.

SMILES | TWEAK-Fn14 inh | EBV LMP1 NFkB | HIF-2a block | Peg3 prom inh | MITF TRPM1 inh | TROY NFkB inh
C#CCn1cc2c(c1-c1ccccc1)c(=O)n(C)c(=O)n2C | -1 | 5 | -3 | 10 | · | 2
Cc1c(/C(O)=C2\C(=O)C(=O)N(CCCN(C)C)C2c2ccco2)cnn1-c1ccccc1 (stereo not given) | 80* | 24 | 3 | -4 | -5 | 80*
C[C@@H]1CN([C@H](C)CO)S(=O)(=O)c2ccc(C#Cc3ccccc3F)cc2O[C@H]1CN(C)C(=O)c1ccc2c(c1)OCO2 | 43 | 9 | -25 | 56* | · | 17
COc1cccc(CNc2nc3ccccc3n2CCN2CCCCC2)c1OC | -30 | 6 | 0 | 10 | -3 | 11
O=C1NC(=S)NC(=O)C1=Cc1ccccc1C(=O)O | -2 | -5 | 6 | 4 | -3 | 15
CCCNC(=O)C1(C)CCCN(C(=O)c2ccc3snnc3c2)C1 (stereo not given) | 9 | · | 9 | 0 | · | -10
O=[N+]([O-])c1cccc(NC(=S)NCc2ccncc2)c1 | -5 | 7 | 13 | 12 | -1 | -25
CCOC(=O)N1CCC(N2C(=O)c3ccccc3C2Nc2ccc3c(c2)OCCO3)CC1 (stereo not given) | 85* | 13 | 23 | 14 | 71* | 65*
COc1ccc(Cc2nnc(NC(=O)c3c(-c4ccccc4)noc3C)s2)cc1 | -36 | 53* | 9 | 10 | 2 | 6
Cn1c(NCc2ccco2)nc2c1c(=O)n(Cc1ccc(Cl)c(Cl)c1)c(=O)n2C | 50* | 19 | 29 | 37 | 14 | 29
O=C(Nc1ccc([N+](=O)[O-])cc1)C(c1ccccc1)c1ccccc1 | 12 | 1 | -4 | 52* | · | 43
O=C1c2ccc3c4c(ccc(c24)C(=O)N1c1cccc(O)c1)C(=O)N(c1cccc(O)c1)C3=O | -11 | 28 | 13 | 22 | 100* | -3
Cc1cc(C(=O)COc2ccc(C#N)cc2)c(C)n1-c1ccc2c(c1)OCO2 | 89* | 9 | -26 | -8 | 17 | 1
COc1ccc(CCC(=O)N2CCN(S(=O)(=O)c3ccc4ccccc4c3)CC2)cc1 | 2 | 2 | 15 | 13 | 0 | 0
CN(Cc1ccccc1)C(=O)COC(=O)C1CCN(S(=O)(=O)c2ccc3c(c2)OCCO3)CC1 | 10 | -1 | 14 | 4 | -1 | -10
CC(NCc1ccc(OCc2ccc(Cl)cc2)cc1)C(O)c1ccccc1 (stereo not given) | -46 | -34 | -63 | 104* | 13 | 0
Nc1nnnn1/N=C/c1ccccc1O | 0 | 2 | -7 | -25 | -7 | -8
COc1ccc(NC(=O)NCCN2CCc3ccccc3C2)cc1 | -13 | 82* | -13 | 1 | -4 | -21
Cc1cccc2sc(NC(=O)C3CCCO3)nc12 (stereo not given) | -7 | -39 | -277 | -201 | -72 | -56
O=C1ON=C(c2ccccc2)/C1=C/c1ccc(-c2ccccc2[N+](=O)[O-])o1 | 95* | -7 | 98* | 103* | 67* | -2
COC(CNC(=O)c1cccnc1)OC | -6 | -18 | 8 | 18 | 2 | -14
CCc1ccc(C2=NNC(=Nc3cccc(S(=O)(=O)N(C)C)c3)SC2)cc1 | 72* | -3 | -5 | -15 | 53 | 28
CCOc1cc(N2CCOCC2)c(OCC)cc1NC(=O)c1ccccc1N1CCCC1=O | 15 | 6 | 13 | -8 | · | -5
CCc1nc2ccc(C(=O)Nc3cccc(OCC(=O)N(C)C)c3)cn2c1N(C=O)Cc1ccc(OC)cc1 | -20 | · | 9 | 3 | · | -9
CC1=CCC[C@@H]2[C@]3(CC/C(=C/CO)CO)CO[C@@]2(C1)[C@@H](O)C[C@H]3C | -13 | · | 11 | -8 | · | -3
SMILES | TWEAK-Fn14 inh | EBV LMP1 NFkB | HIF-2a block | Peg3 prom inh | MITF TRPM1 inh | TROY NFkB inh
COc1ccc(-c2cc(C(=O)N3CCCCCC3)c3ccccc3n2)c(OC)c1 | 4 | 2 | 20 | 16 | 8 | 9
CCCn1c(C)cc(C(=O)COC(=O)c2nccnc2N)c1C | 72* | 31 | -189 | -13 | 14 | 56*
COc1ccc(C(C)(O)c2nc(-c3cccc(C#N)c3)cs2)cc1 (stereo not given) | 15 | · | 1 | 19 | · | 16
COc1ccc(/C=N/OCC(=O)OCC(=O)N(C)c2ccccc2)cc1 | 5 | -4 | 5 | -6 | -4 | -3
COc1cccc(NC(=O)N2CCc3nc(NCc4cccc(Oc5ccccc5)c4)ncc3C2)c1 | 54* | · | -18 | 0 | · | 18
COCC(=O)N1CCC(Oc2ccc(C(=O)N3CCCCC3COC)cc2)CC1 (stereo not given) | 5 | -1 | -12 | -9 | 1 | 4
c1ccc(CNc2nc(N3CCN(Cc4ccccc4)CC3)nc3ccccc23)cc1 | -37 | · | 12 | 65* | · | 39
CCCCCc1cc(=O)oc2c(C(CCN3CCCCC3)c3ccc(OC)cc3)c(OC)cc(OC)c12 (stereo not given) | -1 | -4 | -1 | 102* | 92* | 15
Fc1ccc(-c2nc3n(n2)Cc2ccccc2-3)cc1 | 58* | -17 | -99 | -154 | -17 | 30
Cc1ccc(C)c(NC(=O)CSc2nc(N)c(NC(=O)c3cccs3)c(=O)[nH]2)c1 | 11 | 0 | 12 | 6 | · | 6
CC(C)(C)c1ccc(C(=O)NCC(=O)N2CCCCCC2)cc1 | 0 | -9 | -45 | -34 | -17 | -13
CCOC(=O)CNS(=O)(=O)c1cc(-c2n[nH]c(=O)c3ccccc23)ccc1C | -22 | 14 | 15 | 7 | 8 | -33
CN(C)c1ccc(N/C=C/C(=O)c2ccco2)cc1 | 86* | -6 | -29 | -17 | -18 | -14
CCN(CC)S(=O)(=O)c1cccc(C(=O)Nc2nc3cc4c(cc3s2)OCCO4)c1 | 95* | 4 | -116 | -11 | 15 | 61*
CC(=O)Oc1ccc(C(=O)Nc2cccnc2)cc1 | -29 | 85* | -11 | 8 | -3 | 31
C[C@@H]1Cn2cnc(C(=O)N[C@@H](Cc3c[nH]c4ccccc34)C(=O)OC(C)(C)C)c2C(=O)N1 | -6 | -25 | -8 | 20 | · | 8
COc1ccc(Nc2nc(N)c([N+](=O)[O-])c(N3CCOCC3)n2)cc1 | 10 | -4 | -16 | 13 | -19 | 21
COC(=O)CC1(c2cccc3ccccc23)C(=O)c2ccccc2C1=O | 10 | -1 | 78* | 13 | 30 | 19
Cc1ccc(NS(=O)(=O)c2cc(-c3n[nH]c(=O)c4ccccc34)ccc2C)cc1 | 35 | 2 | 26 | 62* | 6 | 28
Cn1c(N=NC(=O)c2ccccc2)c(O)c2ccccc21 | 69* | 36 | -49 | -82 | 20 | 39
CCCn1c(NC(=O)c2cccc(S(=O)(=O)N3CCCC3)c2)nc2ccccc21 | -14 | 19 | 34 | 97* | 53 | -4
COc1ccc(NC(=O)C2CC(=O)N(CCc3ccc(Cl)cc3)C2)cc1 (stereo not given) | 3 | -8 | 13 | 14 | 13 | -6
CCCSc1ccc([C@H]2N[C@@](CC(C)C)(C(=O)OC)[C@H]3C(=O)N(CC)C(=O)[C@@H]23)cc1 | -28 | 2 | 11 | -1 | -8 | -19
NC1=NC[C@@H](Cc2ccc(O)cc2)N1CCc1cc(C(F)(F)F)cc(C(F)(F)F)c1 | -1 | -4 | 3 | 3 | 0 | -10
O=C(NCCC1=CCCCC1)C1CC(=O)N(Cc2ccccc2)C1 (stereo not given) | 95* | -3 | 4 | 9 | 5 | 5
